Assay outcomes: PubChem BioAssay, The Scripps Research Institute Molecular Screening Center
TEAD-YAP inh: TEAD-YAP interaction inhibition, primary screen, TEAD-YAP interaction inhibitor project, luminescence, HEK-TIYL cells; TEAD-Gal4/YAP UAS-luciferase luminescence; inhibition, % at 9.12 µM; 1.4% of 640,000 active; in the data active = inhibition above about 32%;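 note: 0% = median of test compound wells and 100% = reference inhibitor wells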
MITF inh: MITF inhibitors, primary screen, biochemical, AlphaScreen, human; Microphthalmia-associated transcription factor (Homo sapiens), O75030; inhibition, % at 2.6 µM; AID 1259374, 2018; 0.91% of 650,000 active; AlphaScreen MITF homodimerization, bead proximity signal; in the data active = inhibition above about 50%;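 note: 0% = vehicle wells with protein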
GPR151 ag: activators of human GPR151, primary screen, cell-based, PathHunter beta-arrestin, luminescence. PathHunter beta-arrestin GPR151 cells. G-protein coupled receptor 151 (Homo sapiens), Q8TDV0. 1% of 650,000 active. activation, % at 11.2 µM; in the data active = activation above about 4.9%;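 note: 0% = median of compound wells and 100% = cells with positive control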
FBW7 act: FBW7 E3 ligase activators, primary screen, biochemical, AlphaScreen, human; F-box/WD repeat-containing protein 7 (Homo sapiens), Q969H0; AlphaScreen FBW7–phospho-cyclin E peptide binding, activator screen; normalized activity (activation), % at 26.1 µM; 0.13% of 650,000 active; in the data active = normalized activity above about 1.9%;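 note: purified mutant Fbw7 with reduced substrate affinity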
Target sequence (Q969H0 whole entry, looked up): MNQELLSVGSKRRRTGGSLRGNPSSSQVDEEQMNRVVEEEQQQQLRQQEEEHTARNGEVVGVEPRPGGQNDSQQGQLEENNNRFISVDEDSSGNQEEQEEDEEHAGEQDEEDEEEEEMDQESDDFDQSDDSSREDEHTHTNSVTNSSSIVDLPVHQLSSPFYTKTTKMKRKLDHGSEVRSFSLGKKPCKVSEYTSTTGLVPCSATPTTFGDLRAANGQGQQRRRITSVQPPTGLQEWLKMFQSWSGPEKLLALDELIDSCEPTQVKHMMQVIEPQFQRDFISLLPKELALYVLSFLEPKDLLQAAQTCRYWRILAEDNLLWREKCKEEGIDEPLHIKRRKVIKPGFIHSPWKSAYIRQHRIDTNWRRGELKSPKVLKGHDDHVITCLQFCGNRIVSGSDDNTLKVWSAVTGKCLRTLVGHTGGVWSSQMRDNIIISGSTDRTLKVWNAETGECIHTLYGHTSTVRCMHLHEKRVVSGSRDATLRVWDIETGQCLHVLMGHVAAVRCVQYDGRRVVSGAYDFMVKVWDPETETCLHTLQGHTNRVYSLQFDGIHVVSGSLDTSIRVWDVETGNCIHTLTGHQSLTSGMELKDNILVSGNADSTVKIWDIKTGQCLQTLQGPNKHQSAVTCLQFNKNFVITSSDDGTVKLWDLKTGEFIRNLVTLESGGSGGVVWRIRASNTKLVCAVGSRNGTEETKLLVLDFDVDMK
Active calls of the source: *. Shown are actives, neighbours in structure and some others; about 3.5% of the full set was active somewhere.

SMILES | TEAD-YAP inh | MITF inh | GPR151 ag | FBW7 act
Cc1ccc(CNC(=O)c2ccc(-n3cccc3)cc2)cc1 | -16.7 | 41.0 | 1.2 | 0.1
COc1ccc(-c2cn3ccccc3n2)cc1Br | -27.8 | -3.2 | -6.6 | -0.1
CS(=O)(=O)c1ccc(/C=C/C(=O)O)cc1 | -6.8 | -8.5 | 0.1 | -0.1
CC1=C(C(=O)OCc2ccccc2)C(c2ccccc2[N+](=O)[O-])n2nnnc2N1 (stereo not given) | -3.4 | 12.3 | -0.5 | 0.4
CCSC1=NSC2=NC(=O)/C(=C\c3ccc(Br)o3)C(=N)N12 | 8.2 | 83.4* | -0.4 | -0.4
CC(C)c1ccc2nc(SCC(=O)N3CCOCC3)c(C#N)cc2c1 | 36.2* | -0.3 | -1.3 | 0.0
CCN1C(=O)/C(=C/c2cccc3ccccc23)NC1=S | -5.6 | 4.3 | 0.4 | -0.1
Cc1ccc(-c2ncn(-c3ccc(Nc4ncc(F)c(-c5cnn(C)c5)n4)cc3)n2)cn1 | 45.9* | 11.1 | -1.7 | 0.2
Nc1ccc2oc(-c3ccc(Cl)c(Cl)c3)nc2c1 | -3.0 | -8.3 | -3.5 | 0.0
Cc1cc(C)nc(/N=C(/NC(=O)Nc2ccc(Cl)c(Cl)c2)Nc2ccc(C)c(C)c2)n1 | 5.7 | 4.8 | 0.0 | -0.1
Cc1ccc(-n2c3c(cc(C(=O)Nc4cccc(F)c4)c2=O)C(=O)CCC3)cc1 | -0.8 | 2.3 | -0.9 | -0.1
O=C(Nc1ccc(Br)cc1)C1C2C=CC3(O2)C1C(=O)N(C1CCCCCCC1)C3C(=O)NC1CCCCC1 (stereo not given) | -2.8 | 5.1 | 0.9 | -0.1
O=C(O)c1ccc(-c2nc3ccccc3s2)s1 | 9.7 | 13.7 | -10.7 | 0.1
CNC(=O)c1cc(F)ccc1Nc1cc(Nc2ccc3c(c2)NC(=O)C3)ncc1C(F)(F)F | 39.0* | 7.3 | 0.3 | -0.2
CC1CN=C(N(C)C(=O)Nc2cccc(Cl)c2)S1 (stereo not given) | -19.7 | 2.4 | -0.7 | -0.1
O=C(Nc1ccc2c(c1)OCCO2)c1cc(Br)cc(Br)c1I | 46.8* | -0.2 | 0.2 | -0.1
O=C(CN1CCC(c2ccncc2)CC1)Nc1nccs1 | 34.2* | -3.7 | -0.9 | -0.1
COc1ccc(/C=C/c2nn3c(Cn4cnc5ccccc54)nnc3s2)cc1 | 38.5* | 7.2 | 2.9 | 0.2
COc1ccc(N(C)C2=NS(=O)(=O)c3ccccc32)cc1 | 45.4* | 4.0 | 0.4 | 0.1
COc1ccc(/C=N\NC(=O)c2ccc([N+](=O)[O-])cc2)c(OC)c1 | -1.8 | 16.4 | -0.8 | 0.0
C=CCNc1nc2c(c(=O)n(C)c(=O)n2C)n1Cc1ccccc1 | 34.5* | 14.3 | 2.0 | 0.1
CCOC(=O)C1=C(C)NC(SC)=C(C#N)C1CC(C)C (stereo not given) | 38.1* | 2.1 | -0.2 | 0.1
C[C@@H]1NC(=O)[C@H]2CN(Cc3ccsc3)CCN2C1=O | 1.1 | -14.3 | 0.5 | -0.1
O=C(CSc1ccccc1)N1CCOc2ccc(-c3ccncc3)cc21 | 33.6* | 10.6 | -1.1 | 0.0
O=C(Nc1cccnc1)c1cnn2c(C(F)(F)F)cc(-c3ccccc3)nc12 | 4.6 | 0.7 | -0.7 | -0.1
SMILES | TEAD-YAP inh | MITF inh | GPR151 ag | FBW7 act
CCCc1cc2c(=O)c(-c3ccc4c(c3)OCO4)c(CC)oc2cc1O | 9.9 | -7.8 | 1.7 | -0.2
c1cn2c(-c3ccoc3)cnc2c(Nc2ccc3[nH]ccc3c2)n1 | 81.1* | -2.8 | -3.3 | 0.0
O=C(NC1CC1)c1ccc(-c2nc(NCc3nc4ccccc4[nH]3)c3ncn(-c4ccsc4)c3n2)cc1 | 87.0* | 7.1 | 2.8 | -0.1
COc1ccccc1C(=O)N1CCN(c2cccc(C)c2C)CC1 | 47.1* | -4.0 | -0.4 | 0.1
CN(Cc1ccccc1)S(=O)(=O)c1ccc(NC(=O)c2ccccc2[N+](=O)[O-])cc1 | 11.0 | 8.8 | -0.4 | -0.3
CCCCOc1ccc(C2N(c3ccc(C)cc3)CCN2c2ccc(C)cc2)cc1 | -5.5 | -13.2 | -1.9 | -0.2
CN(C)c1ccc(Nc2ncnc3ccc(Br)cc23)cc1 | 34.0* | -0.8 | 1.0 | -0.4
COc1ccc(/C=C2/SC(=S)N(NS(=O)(=O)c3ccccc3)C2=O)cc1 | -2.2 | -6.6 | 1.5 | 0.0
C=CCn1c(NCCc2ccccc2)nc2c1c(=O)n(C)c(=O)n2C | 36.8* | -17.9 | 0.9 | -0.1
CC(=O)Nc1ccc(Nc2nc(Nc3ccncn3)nc3c2ncn3-c2ccccc2)cc1 | 13.5 | 4.8 | 1.8 | 5.1*
c1ccc(-c2cnn3c(NCCc4ccccn4)ccnc23)cc1 | 57.0* | -22.1 | 0.8 | -0.1
O=S(=O)(NCc1csc(-c2cccs2)n1)c1ccc(-c2ccccn2)s1 | 1.6 | 10.5 | 1.0 | 2.1*
